Source: PubChem BioAssay (NCI)
About 79,000 compounds went through this panel and 15% of them were active in at least one assay; those are over-represented in the sample as a whole. Unmarked numbers belong to inactive results. Calls of active or inactive are those of the source. Cut-off read from the data, not from the text of the source: active = growth inhibition above about 70%; inactive = the rest.

Experiments:
[1] = NCI Yeast Anticancer Drug Screen. Data for the rad50 strain (AID 155);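 note: 0% = growth of vehicle-only cultures of the same strain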; details: S. cerevisiae rad50 strain growth inhibition, hits give high values
Summary of the method: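 Relative growth inhibition (compound vs vehicle) was measured in yeast with a defined repair-gene alteration.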

[2] = NCI Yeast Anticancer Drug Screen. Data for the mec2-1 strain (AID 157); details: S. cerevisiae mec2-1 strain, hits give high values
Summary of the method: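 Vehicle-treated cultures served as reference for growth inhibition of compound-exposed mec2-1 yeast.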

[3] = NCI Yeast Anticancer Drug Screen. Data for the sgs1 mgt1 strain (AID 161);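 note: 0% = growth of cultures given vehicle only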; details: S. cerevisiae sgs1 mgt1 strain, hits give high values
Summary of the method: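 Read-out: growth inhibition vs vehicle controls. Cells: mutant yeast strain deficient in DNA damage repair.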

[4] = NCI Yeast Anticancer Drug Screen. Data for the cln2 rad14 strain (AID 165);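 note: 0% = growth equal to vehicle treated cultures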; details: S. cerevisiae cln2 rad14 strain, hits give high values
Summary of the method: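 Each compound was tested on cln2 rad14 yeast. Inhibition of growth was calculated against vehicle-exposed controls.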

[5] = NCI Yeast Anticancer Drug Screen. Data for the bub3 strain (AID 167); details: S. cerevisiae bub3 mutant strain, hits give high values
Summary of the method: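 Screening used yeast with an engineered genetic alteration affecting cell cycle control. Compound-exposed cultures were compared with vehicle cultures, and reduced growth was taken as inhibition.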

[6] = NCI Yeast Anticancer Drug Screen. Data for the mlh1 rad18 strain (AID 175); details: S. cerevisiae mlh1 rad18 strain growth inhibition, hits give high values
Summary of the method: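 Vehicle-treated cultures served as the reference for growth inhibition in a yeast strain carrying DNA damage repair alterations exposed to each compound.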

[7] = at 5.0 µM (retest, dose inferred, filed as 0.5)
[8] = at 50.0 µM (retest, dose inferred, filed as 5.0)

Compound | growth inhibition [1, 7] | growth inhibition [1, 8] | growth inhibition ([1]; at 50.0 µM) | growth inhibition [2, 7] | growth inhibition [2, 8] | growth inhibition ([2]; at 50.0 µM) | growth inhibition [3, 7] | growth inhibition [3, 8] | growth inhibition ([3]; at 50.0 µM) | growth inhibition [4, 7] | growth inhibition [4, 8] | growth inhibition ([4]; at 50.0 µM) | growth inhibition [5, 7] | growth inhibition [5, 8] | growth inhibition ([5]; at 50.0 µM) | growth inhibition [6, 7] | growth inhibition [6, 8] | growth inhibition ([6]; at 50.0 µM)
N#CSCCl | 0% | 42% | 91.7% (active) | 5% | 75% (active) | 92% (active) | -2% | 20% | 93.8% (active) | 1% | 61% | 91% (active) | -4% | 93% (active) | 92.3% (active) | 3% | 87% (active) | 92% (active)
CC(CO)(CO)N=Cc1cc(I)cc(I)c1O | 91% (active) | 100% (active) | 99.6% (active) | 97% (active) | 100% (active) | 99.6% (active) | 86% (active) | 99% (active) | 99.7% (active) | 87% (active) | 99% (active) | 99.4% (active) | 86% (active) | 100% (active) | 99.5% (active) | 98% (active) | 100% (active) | 99.6% (active)
CC(C)(C)[Si](C)(C)OCC1OC(n2cnc3c(NC(=O)c4ccccc4)ncnc32)CC1O (stereo not drawn) | 2% | 4% | 10% | -2% | 4% | -28.8% | -1% | 6% | 3.25% | -1% | 2% | 77.6% (active) | -2% | -4% | 10.5% | -2% | 4% | 32.5%
C=CCOC(=O)SC(=S)OCN(C)C | 3% | 98% (active) | 99.2% (active) | -3% | 99% (active) | 99.4% (active) | 1% | 99% (active) | 99.4% (active) | 4% | 99% (active) | 98.6% (active) | -1% | 98% (active) | 99.3% (active) | 1% | 99% (active) | 99.1% (active)
O=C1C(Cl)=C(NCCC2CCCN3CCCCC23)C(=O)c2ccccc21 (stereo not drawn) | 13% | 48% | 65.3% | -8% | 54% | 53.4% | 10% | 55% | 79.5% (active) | 2% | 37% | 63.7% | 2% | 51% | 26.1% | 6% | 27% | 70.8% (active)
O=C1/C(=C/c2cccc(O)c2)SC(=S)N1/C=C\c1nc2ccccc2[nH]c1=O | 8% | 2% | 9.55% | -8% | -13% | 5.1% | -4% | 1% | 3.6% | 17% | -32% | 33.2% | 11% | -5% | -3.85% | -2% | -7% | -0.25%
COc1ccc(C(=O)C(Br)CS(=O)(=O)c2ccc(C)cc2)cc1 (stereo not drawn) | 56% | 99% (active) | 99% (active) | 36% | 99% (active) | 99.4% (active) | 71% (active) | 99% (active) | 99.4% (active) | 18% | 98% (active) | 97.8% (active) | 47% | 98% (active) | 99.1% (active) | 48% | 98% (active) | 99% (active)
CCOc1ccc2nc(C)cc(C)c2c1 | -1% | 75% (active) | 26.6% | -23% | 31% | -13.4% | -7% | 60% | -0.25% | 1% | 2% | 34.5% | -8% | 63% | -17.2% | -4% | 63% | 38.6%
C[C@H]1CC[C@@H]2[C@@H](C)[C@H]3[C@H](C[C@H]4[C@@H]5CC=C6C[C@@H](O)CC[C@]6(C)[C@H]5CC[C@]34C)N2C1 | 27% | 98% (active) | 58% | 28% | 99% (active) | 93.5% (active) | 44% | 99% (active) | 93.2% (active) | 28% | 98% (active) | 91.2% (active) | 48% | 99% (active) | 93% (active) | 56% | 98% (active) | 86.6% (active)
O=C(N/N=C/c1ccc2c(c1)OCO2)c1ccc([N+](=O)[O-])cc1 | 3% | 2% | 5.35% | -14% | -15% | 14.5% | 8% | 7% | 14.8% | 4% | 5% | 30.7% | 0% | 16% | 0.25% | 3% | 13% | 57%
C/C(=N/NC(=S)Nc1ccc([N+](=O)[O-])cc1)c1cccc(/C(C)=N\NC(=S)Nc2ccc([N+](=O)[O-])cc2)n1 | 14% | 50% | 19.6% | 5% | 72% (active) | 0.15% | 15% | 87% (active) | 35.5% | 19% | 82% (active) | -7.35% | 21% | 94% (active) | 2.45% | 10% | 61% | 14.4%
Cn1ncc2c(Nc3ccccc3)nc(Nc3ccccc3)nc21 | -1% | 7% | 54.1% | -5% | -33% | 54.1% | -1% | 8% | 56.5% | 5% | 0% | 44.5% | -1% | -17% | 72.5% (active) | 5% | 15% | 80.4% (active)
CCOC(=O)c1c(C)[nH]c(C(=O)C(N)C(=O)OCC)c1C (stereo not drawn) | 8% | -3% | 98% (active) | 6% | -6% | 99.5% (active) | 7% | -1% | 98.8% (active) | 3% | -1% | 99.5% (active) | -3% | -5% | 99.4% (active) | 4% | -6% | 99% (active)
COc1ccc(I)c(C=NC2CCCCC2)c1C | 41% | 94% (active) | 97.2% (active) | 16% | 82% (active) | 91.5% (active) | 41% | 92% (active) | 99% (active) | 1% | 88% (active) | 41.8% | 35% | 94% (active) | 89.4% (active) | 27% | 93% (active) | 94.7% (active)
O=C(CBr)c1cccc(OC(=O)c2ccccc2)c1 | 91% (active) | 99% (active) | 44.2% | 91% (active) | 98% (active) | 26.1% | 100% (active) | 99% (active) | 68% | 88% (active) | 99% (active) | 29.9% | 99% (active) | 99% (active) | 56.2% | 90% (active) | 99% (active) | 16.1%
Cc1ccc(C(=O)OCC(C)C)cc1N=NN(C)C | 4% | 21% | 68.8% | -3% | -6% | 19.9% | -5% | 14% | 29.4% | 7% | 31% | 38.8% | -1% | 48% | 31.1% | -24% | 38% | 8.3%
CC(C)/C=C1\CCC(CN2CCOCC2)C1=O (stereo not drawn) | 24% | 36% | 72.1% (active) | 18% | 26% | 28.4% | 22% | 44% | 48.7% | 23% | 20% | 30.9% | 17% | 62% | 30.6% | -5% | 71% (active) | 67.2%
Clc1ccc(Oc2nc(Cl)nc3[nH]ncc23)cc1 | 7% | 35% | 38% | 4% | 58% | 30.6% | 11% | 78% (active) | 72.9% (active) | 8% | 32% | -4.85% | 7% | 37% | 18.4% | 10% | 68% | 40.1%
CN(C)c1ccc(/C=N/N=C(/C#N)[S][Sn]([S]/C(C#N)=N/N=C/c2ccc(N(C)C)cc2)([c]2ccccc2)[c]2ccccc2)cc1 | 7% | 95% (active) | 98.3% (active) | 1% | 96% (active) | 96.5% (active) | 10% | 92% (active) | 97.7% (active) | 0% | 89% (active) | 95.9% (active) | -19% | 98% (active) | 95.7% (active) | 5% | 96% (active) | 97.4% (active)
O=C1c2ccccc2-c2ccc(N3C(=O)C4CCCCC4C3=O)cc21 (stereo not drawn) | -5% | 95% (active) | -31.3% | -4% | 96% (active) | 5.4% | -4% | 96% (active) | -9.15% | -8% | 95% (active) | -36.8% | 41% | 95% (active) | 74.9% (active) | -4% | 94% (active) | -26.2%
CN(Cc1cc(Cl)cc(Cl)c1)CC(C(=O)c1ccccc1)c1ccccc1 (stereo not drawn) | 21% | 86% (active) | 81.7% (active) | 13% | 90% (active) | 96.5% (active) | 57% | 96% (active) | 93.3% (active) | 3% | 85% (active) | 50.3% | 14% | 94% (active) | 41.5% | 29% | 91% (active) | 97.3% (active)
Clc1ccc2c(NC3CCC(N4CCCCC4)CC3)ccnc2c1 (stereo not drawn) | 99% (active) | 97% (active) | -13.2% | 90% (active) | 97% (active) | -25.6% | 93% (active) | 98% (active) | -24.1% | 76% (active) | 97% (active) | 27.1% | 94% (active) | 97% (active) | -79.4% | 98% (active) | 97% (active) | -16%
Cc1cc2c(Br)cc(Br)c(O)c2nc1C(=O)c1ccccc1 | 23% | 39% | 31.8% | 16% | 38% | 19.5% | 37% | 90% (active) | 35.8% | 33% | 80% (active) | 43.9% | 20% | 87% (active) | 29.9% | 32% | 33% | 21.8%
CNC(C)C(=O)c1ccc2ccc3ccccc3c2c1 (stereo not drawn) | -3% | 24% | 54.5% | -5% | 12% | 46.6% | -2% | 34% | 58.9% | 0% | 16% | 17.6% | -3% | 24% | 67.8% | -6% | 28% | 71.5% (active)
CN(/N=C\c1cccc([N+](=O)[O-])c1)C(c1cccc([N+](=O)[O-])c1)N(C)/N=C/c1cccc([N+](=O)[O-])c1 (stereo not drawn) | -1% | 34% | 43% | -1% | 45% | 48.4% | 2% | 74% (active) | 68.5% | 0% | 17% | 8.75% | -7% | 16% | 16.5% | 0% | 40% | 40.6%
C=CCOc1ccc(C2(c3ccc(OCC=C)cc3)C(=O)Nc3ccccc32)cc1 | 1% | 90% (active) | 84.1% (active) | -8% | 92% (active) | 86.8% (active) | 8% | 90% (active) | 89.2% (active) | 24% | 91% (active) | 86.5% (active) | 6% | 93% (active) | 87.9% (active) | 5% | 88% (active) | 86.6% (active)
